Source: PubChem BioAssay AID1347383 (Zoeller Lab, School of Medicine, Boston University, 2020)
Activity calls are given as the source filed them.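 The calls were made as follows: active = cell survival after UV exposure 2 SD above solvent-only control wells at 10 µM, confirmed on one or two repeats; inactive = the rest.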

Assay: protection of CHO cells from pyrene-fatty acid UV killing, primary screen, phospholipid biosynthesis inhibitor project, ZR-82 cells, Analyticon library, screen 2 (AID 1347383);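 also: survival reflects blocked phospholipid synthesis cutting uptake of the phototoxic fatty acid; compound and fatty acid exposure 3 h then viability read next day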
Conditions: ZR-82 CHO cells, CellTiter Blue, at 10 µM, peroxisome-deficient CHO-K1 variant, with DGAT-1, DGAT-2 and ACAT inhibitors

SMILES | outcome
C=CC(C)(O)CC[C@@]1(C)[C@H](C)CC[C@]2(C)[C@@H]1C[C@@H](O)[C@@H](O)[C@]2(C)O (some centres undefined) | inactive
O=C(O)/C=C/c1ccc(O[C@@H]2O[C@H](CO)[C@@H](O)[C@H](O)[C@H]2O)cc1 | inactive
COc1cc(CCc2ccc(OCC(O)C(C)(C)O)cc2)cc2c1OCO2 (centres undefined) | inactive
O=C(O)C(O)Cc1c[nH]c2ccccc12 (centres undefined) | inactive
COc1ccc(C(O)CNC(=O)/C=C/c2ccccc2)cc1 (centres undefined) | inactive
CC/C=C\C/C=C\C/C=C\CCCCCCCC(=O)OCC(O)COC1OC(CO)C(O)C(O)C1O (centres undefined) | inactive
C=C(C)[C@@H]1CC[C@]2(COC(C)=O)CC[C@]3(C)[C@H](CC[C@@H]4[C@@]5(C)CC[C@H](OC(C)=O)C(C)(C)[C@@H]5CC[C@]43C)[C@@H]12 | inactive
COc1cc(/C=C/CO)ccc1OC/C=C(\C)CCC=C(C)C | inactive
CCCCCC1=C(CO)C(O)C(O)CC1=O (centres undefined) | inactive
O=C(O)C1(O)C[C@@H](O)C(O)[C@H](O)C1 (some centres undefined) | inactive
COC1C(=O)CCC2(CO2)C1(O)C1(C)OC1CC=C(C)C (centres undefined) | inactive
O=c1c(O)c(-c2ccc(O)cc2O)oc2cc(O)cc(O)c12 | inactive
C/C=C/CCC1Cc2cc(O)c(CCCC)c(O)c2C(=O)O1 (centres undefined) | inactive
C=C[C@H]1CN2CC[C@H]1C[C@@H]2C(O)c1ccnc2ccc(OC)cc12 (some centres undefined) | inactive
C=C1C(=O)O[C@@H]2C3=C(C)CCC[C@]3(C)CC[C@@]12O | inactive
O=C(O)COC(=O)CCCCCCCO | inactive
CC1=CC2C3C(C(C)=C4C3[C@@](C)(O)CC[C@H]3[C@H](C)C(=O)O[C@H]43)C13C2[C@@](C)(O)CC[C@H]1[C@H](C)C(=O)O[C@@H]13 (some centres undefined) | inactive
O=C1NC(Cc2c[nH]c3ccccc23)C(=O)NC1Cc1ccccc1 (centres undefined) | inactive
CC#CC#C/C=C1\C=CC2(OC=CC2OC(=O)C=C(C)C)O1 (centres undefined) | inactive
CCC/C=C/C=C/C1C[C@@H](O)[C@@H](O)C(=O)[C@H]1CO (some centres undefined) | inactive

SMILES | outcome
CC(=O)C(C)C(O)C(C)c1ccc(CO)cc1/C=C/CO (centres undefined) | inactive
O=C(c1cccc(O)c1)c1c(O)cc(O)cc1O | inactive
Nc1ccccc1CCCCCCCCC(=O)O | inactive
O=C1OCC(c2ccccc2)=C1Cc1ccccc1 | inactive
C[C@@H]1O[C@@H](Oc2c(-c3ccc(O)cc3)oc3cc(O)cc(O)c3c2=O)[C@H](O)[C@H](O)[C@H]1O | inactive
CC1NC(=O)c2ccccc2NC1=O (centres undefined) | inactive
CC1=C(CCCCC(=O)O)COC1=O | inactive
CC(=O)OC1C(=O)C2C3OCC4=C3[C@@](C)(CC[C@@H]4O)CC[C@]2(C)[C@H]1C(C)C (some centres undefined) | inactive
COc1c(C)c2c(c(O)c1C/C=C(\C)CCCC(C)C(=O)O)C(=O)OC2 (centres undefined) | inactive
CO[C@@H]1[C@H](OC(=O)/C=C/C(O)C(C)O)CC[C@]2(CO2)[C@H]1[C@@]1(C)O[C@@H]1CC=C(C)C (some centres undefined) | inactive
COc1ccc(C(O)C(C)O)cc1 (centres undefined) | inactive
O=C(CCc1ccccc1)C[C@@H](O)CCc1ccccc1 | inactive
COC12CC3C(C(C)C1=CC(=O)O2)C(O)C(OC(=O)/C=C/c1ccccc1)C1(O)C(C)(C)CCCC31C (centres undefined) | inactive
Oc1cc(O)cc(/C=C/c2ccc(O)c(O)c2)c1 | inactive
COc1ccc(C)c2c(O)c(CC=C(C)C)c(=O)oc12 | inactive
CCCCCCCCCCCCC(O)/C=C/CCC(=O)O (centres undefined) | inactive
C[C@]12CC[C@@H]3c4ccc(O)cc4CC[C@H]3[C@@H]1CCC2=O | inactive
Cc1cc(O)c2c(c1)C(=O)c1cccc(O)c1C2=O | inactive
CCC(C)C1NC(=O)C2CCCN2C1=O (centres undefined) | inactive
